Screening results deposited in PubChem BioAssay by Sanford-Burnham Center for Chemical Genomics.
Only some compounds are listed: those with a hit (about 4.1% of all), similar ones and a draw of the others.
NR3A LBD binder – NR3A (human) ligand-binding domain modulation | Tm shift relative to glycine control, % at 25 µM | NR3A LBD differential scanning fluorimetry, Tm shift; 0% = protein alone, 100% = glycine-bound protein | AID 1259313 | actives 2.5% (n = 340,000);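 active = melting temperature shift of at least 10% of the positive control shift, at one fixed dose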
beta cell repl – induces beta-cell replication in MIN6 cells. MIN6 cells proliferation, ATPlite luminescence, 48 h; cells starved in 0.2% serum; 100% = growth in 10% serum. proliferation, % at 10 µM. AID 2380. actives 0.29% (n = 330,000);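 active = compounds whose signal lies at least 3.5 SD above the mean of all wells on their plate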;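 note: 0% = DMSO-treated cells in low-serum medium and 100% = 10% serum control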
MPTP inh – blocks calcium-induced mitochondrial swelling. inhibition, % at 10 µM. isolated mouse mitochondria, Ca2+ swelling absorbance, 30 min. actives 1.4% (n = 360,000);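 active = inhibition of 50% or more, scaled per plate between neutral and stimulator controls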;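 note: 0% = DMSO wells given calcium and 100% = 1 mM EGTA wells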
FAS TE block – blocks the thioesterase domain of human fatty acid synthase; recombinant FAS-TE, OMFH fluorogenic substrate, fluorescence endpoint; P49327; actives 0.67% (n = 360,000); inhibition, % at 15 µM;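 active = compounds whose normalised, plate-corrected inhibition of enzyme fluorescence in the single-dose primary screen is 50% or more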;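 note: 0% = DMSO with enzyme and 100% = substrate without enzyme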
pCIP destab – p/CIP protein destabilization | AID 1984 | Q05BA5 | F442A p/CIP-EGFP cells, EGFP fluorescence, 16 h | actives 0.01% (n = 290,000) | decrease of EGFP signal, % at 10 µM;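 active = EGFP signal decrease of at least 30% at 10 µM or well 3 SD below plate mean, unless failing retest; inactive = the rest, including hits failing retest or dose response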
Target sequence (Q05BA5 1-1403): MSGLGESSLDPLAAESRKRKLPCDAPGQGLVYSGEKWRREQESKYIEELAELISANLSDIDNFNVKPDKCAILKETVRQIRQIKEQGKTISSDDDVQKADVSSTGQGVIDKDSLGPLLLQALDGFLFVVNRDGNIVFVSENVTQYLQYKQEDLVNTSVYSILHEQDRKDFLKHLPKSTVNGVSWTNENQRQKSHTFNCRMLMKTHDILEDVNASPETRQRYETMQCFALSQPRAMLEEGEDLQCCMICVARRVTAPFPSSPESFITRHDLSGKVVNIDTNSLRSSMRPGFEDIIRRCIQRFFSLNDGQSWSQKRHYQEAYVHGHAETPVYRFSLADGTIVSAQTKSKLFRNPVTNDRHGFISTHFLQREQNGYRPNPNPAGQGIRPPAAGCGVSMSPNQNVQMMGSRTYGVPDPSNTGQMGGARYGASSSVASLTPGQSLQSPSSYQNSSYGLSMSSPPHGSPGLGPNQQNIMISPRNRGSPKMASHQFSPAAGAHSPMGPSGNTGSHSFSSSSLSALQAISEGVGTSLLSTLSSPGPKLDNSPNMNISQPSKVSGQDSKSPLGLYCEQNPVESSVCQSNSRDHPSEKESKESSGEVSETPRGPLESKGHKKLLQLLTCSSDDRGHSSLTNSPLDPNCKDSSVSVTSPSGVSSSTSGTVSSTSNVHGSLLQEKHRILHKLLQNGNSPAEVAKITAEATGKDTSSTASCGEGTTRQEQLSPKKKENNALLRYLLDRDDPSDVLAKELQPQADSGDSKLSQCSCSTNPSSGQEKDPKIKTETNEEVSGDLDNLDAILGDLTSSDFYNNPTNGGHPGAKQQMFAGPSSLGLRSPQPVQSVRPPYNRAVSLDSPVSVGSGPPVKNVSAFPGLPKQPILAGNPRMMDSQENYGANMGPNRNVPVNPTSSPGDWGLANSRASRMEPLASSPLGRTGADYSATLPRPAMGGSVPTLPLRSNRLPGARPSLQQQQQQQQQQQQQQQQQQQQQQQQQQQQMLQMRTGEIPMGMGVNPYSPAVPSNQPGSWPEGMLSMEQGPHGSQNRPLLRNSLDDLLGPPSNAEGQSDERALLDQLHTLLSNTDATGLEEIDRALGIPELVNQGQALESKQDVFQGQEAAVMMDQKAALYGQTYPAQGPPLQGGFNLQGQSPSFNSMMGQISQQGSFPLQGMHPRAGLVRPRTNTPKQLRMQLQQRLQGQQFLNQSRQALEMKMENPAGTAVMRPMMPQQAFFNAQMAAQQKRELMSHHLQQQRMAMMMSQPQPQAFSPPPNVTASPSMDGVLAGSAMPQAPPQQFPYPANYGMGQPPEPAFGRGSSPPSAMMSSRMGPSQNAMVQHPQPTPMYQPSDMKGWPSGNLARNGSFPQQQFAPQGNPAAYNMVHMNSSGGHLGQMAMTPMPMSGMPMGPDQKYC
MPTP counter – mitochondrial membrane potential, counter-screen; shares compounds with MPTP inh; isolated mitochondria, Rhodamine 123 fluorescence; inhibition, % at 10 µM; actives 78% (n = 5,000); in the data active = inhibition above about 22%;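 note: 0% = DMSO vehicle and 100% = positive control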
MPTP swell DR – MPTP inhibition, dose response swelling confirmation | shares compounds with MPTP inh | isolated mitochondria swelling, absorbance | IC50, µM | actives 58% (n = 780); in the data active = IC50 below about 20 µM
MPTP counter DR – MPTP inhibitor counter-screen activity, dose response; shares compounds with MPTP inh; isolated mitochondria counterscreen, fluorescence read-out; IC50, µM; actives 49% (n = 780); in the data active = IC50 below about 80 µM
* = called active by the depositor; i = inactive; . = not tested or not shown.

SMILES	NR3A LBD binder	beta cell repl	MPTP inh	FAS TE block	pCIP destab	MPTP counter	others
Cc1cccc(C2=NN(c3ccccc3)[C@@H](C(=O)N3CCOC3=O)[C@@H]2C)c1	-1.7	.	0.4	18.6	.	.
O=C(C1CC1)N1CCC(c2nc(-c3ccc(S(=O)(=O)NCC4CCCO4)cc3)no2)CC1 (stereo not given)	-2.7	-0.6	65.5*	-4.8	-0.6	16.5	MPTP swell DR=i;MPTP counter DR=45.8*
COc1ccc(CCNC(=O)Cc2ccc(OCc3ccccc3)c(OC)c2[N+](=O)[O-])cc1OCc1ccccc1	-3.9	-3.0	75.6*	16.1	-8.7	54.9*
COC(=O)C1(C(=O)OC)c2ccccc2CN(S(=O)(=O)c2ccc(C)cc2)C1CC(C)=O (stereo not given)	.	.	0.0	.	.	.
CCOC(=O)/C=C/C(=O)Nc1cc(S(=O)(=O)Nc2ccc(OC)cc2)ccc1N1CCOCC1	1.0	-7.4	57.1*	-4.2	.	70.1*
N#C/C(=C/c1ccc(-c2ccccc2)o1)c1nc(-c2cccs2)cs1	6.6	.	2.5	-6.1	-36.2	.
N#CC(C#N)=NNc1ccc([N+](=O)[O-])cc1	1.2	-3.0	89.5*	9.0	-22.7	78.2*
Cn1c(SCC(=O)c2ccc3c(c2)Cc2ccccc2-3)nnc1-c1ccccc1	1.3	2.3	-2.0	11.7	2.5	.
O=c1[nH]c(=O)n(Cc2ccco2)c2c1C(C(F)(F)F)(C(F)(F)F)N=C(CCC1CCCCC1)N2	3.3	-5.7	70.5*	-1.9	-24.6	89.7*
CCC(=O)c1cn(CC(=O)Nc2ccc(F)cc2)c2ccccc12	.	.	-1.2	-1.2	.	.
O=C(c1ccncc1)N1CCc2ccccc2C1	0.1	3.8	0.5	-5.3	-13.6	.
CCCn1c(=O)[nH]c(=O)c2c1nc(-c1ccc(OC(F)F)c(OC)c1)n2CCOC	-1.9	-4.5	80.4*	0.6	-12.5	-3.9	MPTP swell DR=>100;MPTP counter DR=>80
O=C(Nc1cccc(Cl)c1)Nc1ccc(Cl)cn1	-6.9	-2.3	3.2	-5.6	-0.6	.
CC(C)OC1=CC(=O)OC(c2cccc(Cl)c2)C1 (stereo not given)	.	.	8.6	.	.	.
CCOC(=O)/C(C(=O)Nc1ccc(Br)cc1)=C1/NC(C)(C)Cc2ccccc21	-20.4	-6.3	100.9*	24.1	1.7	89.0*
O=C(CN1C(=O)NC(c2ccccc2)(c2ccccc2)C1=O)NCc1cccs1	1.1	-2.6	-2.8	-2.3	.	.
N#CNC(=Nc1cccc(F)c1)SCc1ccccc1F	-3.5	-5.9	77.3*	5.2	-7.8	90.9*
CC(C)(C)CC(C)(C)NCC(O)COc1c(F)cc(Br)cc1F (stereo not given)	-1.3	-3.2	101.5*	-11.5	-2.5	-7.5	MPTP swell DR=7.11*;MPTP counter DR=56.6*
N#CCc1ccc(NC(=O)c2cc(S(=O)(=O)N3CCOCC3)ccc2Cl)cc1	6.7	-2.0	0.4	-3.3	-0.8	.
COC(=O)c1ccc(NC(=O)Nc2ccc(F)cc2)cc1	18.2*	-4.5	63.5*	3.5	-0.1	96.5*
CC(=O)c1cccc(OCC(=O)Nc2ccccc2N2CCOCC2)c1	-2.9	6.3	0.5	4.3	.	.
COc1ccc(CN2C[C@@H](CO)O[C@@H](n3cnc4c(NCCO)ncnc43)C2)cc1	.	.	-1.3	-6.4	.	.
CCc1nc2ccc(C(=O)NCCCn3ccnc3)cn2c1N(C)Cc1ccc(N(C)C)cc1	.	.	-1.5	-7.6	.	.
COc1ccc(Cl)cc1NC(=O)c1cccc([N+](=O)[O-])c1O	2.4	.	85.3*	-2.7	.	96.0*
Cn1c(=O)c2c(nc3n2CCCN3CCc2ccccc2)n(C)c1=O	-0.7	1.4	-0.9	-2.6	-17.6	.
SMILES	NR3A LBD binder	beta cell repl	MPTP inh	FAS TE block	pCIP destab	MPTP counter	others
COc1ccc([C@H]2C[C@@H](O)[C@H](n3cc(C4CC4)nn3)CN2C(=O)C2CCCCC2)cc1	.	.	1.3	-7.5	.	.
O=C(CS(=O)(=O)c1ccc(Cl)cc1)Nc1nccs1	.	.	-0.8	-5.3	.	.
Cc1ccccc1OCCC(=O)Nc1ccc(F)c(Cl)c1	-2.0	-2.9	84.9*	27.7	2.1	85.0*
CCOc1ccc(NC(=O)c2ccc(S(=O)(=O)N3CCOCC3)cc2)cc1	-27.2	0.0	1.1	-0.5	1.8	.
O=C(CSc1nccc(-c2cccs2)n1)Nc1cccc(Cl)c1Cl	-1.2	-1.4	2.2	-0.2	-67.1	.
CCOC(=O)Cc1nnc2c(Nc3ccccc3F)nc3nonc3n12	-2.7	-5.8	92.2*	-6.0	-12.2	124.9*
CCOc1ccc(OCC)c(NC(=O)CSc2nc3ccccc3c(=O)n2C)c1	-3.6	-5.6	93.1*	24.4	-20.8	74.5*
CCCn1nc([N+](=O)[O-])c(C(C#N)c2nc3ccccc3o2)c(Cl)c1=O (stereo not given)	7.8	-7.1	100.9*	23.8	5.7	49.6*
S=C(NCc1cccs1)Nc1cccc(Cl)c1	1.5	-0.9	91.4*	14.8	-5.4	98.5*
COC(=O)c1ccc(CSc2ccccc2NC(=S)Nc2cccc(C(F)(F)F)c2)o1	.	.	86.3*	19.6	.	90.2*
CSc1ccc(S(=O)(=O)Nc2ccc3c4c(cccc24)CC3)cc1	-2.1	-6.1	61.2*	20.0	-1.8	73.0*
Cc1ccc(S(=O)(=O)NCc2ccncc2)c(C)c1C	-1.3	-5.0	94.8*	-1.0	-15.8	90.6*
COc1cc(CNc2ncnc3c2[nH]c2ccc(C)cc23)cc(OC)c1	8.0	-3.2	86.0*	7.7	3.7	83.2*
CC(NC(=O)c1ccc2nc[nH]c2c1)c1ccccc1 (stereo not given)	0.2	1.1	1.3	-9.7	-11.5	.
O=[N+]([O-])c1ccc(O)c(/C=N/n2cnc3ccccc32)c1	5.6	0.0	68.6*	8.4	14.6	79.4*
CC1=NN(C(N)=S)C(=O)C1N=Nc1c(Br)cc(Br)cc1Br (stereo not given)	2.4	-3.6	56.4*	3.5	3.3	78.3*
Cc1nn(S(=O)(=O)c2ccc(Cl)cc2)c(C)c1Sc1ccc([N+](=O)[O-])cc1	0.8	.	60.9*	28.2	-3.5	41.5*
CCCCOc1ccc(CONS(=O)(=O)c2ccc(NC(C)=O)cc2)cc1Cl	28.1*	-5.9	94.5*	31.4	-5.2	73.5*
Cc1nc(N)nc(N)c1/C=C/C(C)(C)c1ccc(Cl)cc1	3.4	.	96.6*	-0.3	-9.6	91.3*
Cc1ccc(NC(=O)N/C=C/c2ccccc2)cc1	1.0	-1.5	0.4	0.7	4.4	.
